Assay results from PubChem BioAssay (Tox21).
“And” between values parts separate entries of the source, which are not always exact repeats. Equal entries are not always repeated. Inconclusive results are not listed. Where a call stands in place of a potency, no number is given. More than one record can exist for a structure, and the calls need not agree. The source made the active and inactive calls. The call rests on the fitted dose curve.

Test: qHTS assay to identify small molecule antagonists of the sonic hedgehog signaling (Shh) pathway (AID 1259369); further: nearly all actives have a fitted effect of over 45% in size
Conditions: NIH/3T3 Gli1-Luc reporter, Shh antagonist, luminescence 24 h; series mostly up to 92.4 µM
Summary of the method: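 Inhibition of Shh signalling is measured as reduced Gli1-response-element firefly luciferase output in an NIH/3T3-derived stable reporter clone stimulated with conditioned medium for 24hr.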
Potency means the concentration at half of the fitted maximal effect.

SMILES	Potency
N#CCCCCC#N	inactive
COP(=S)(OC)Oc1ccc(S(=O)(=O)N(C)C)cc1	inactive
N#Cc1c(Cl)c(Cl)c(Cl)c(C#N)c1Cl	0.3 µM (active)
COc1ccc(CO)cc1	inactive
NN=C(N)N	inactive
OC(c1ccc(Cl)cc1)(c1cncnc1)c1ccccc1Cl (stereo not given)	inactive
Cl	inactive
CC(C)(c1ccccc1)c1ccc(O)c(C(C)(C)c2ccccc2)c1	30.4 µM (active) and 13.7 µM (active)
CC(C)(c1ccccc1)c1ccc(O)cc1	27.1 µM (active) and 30.6 µM (active)
COP(=O)(NC(C)=O)SC (stereo not given)	27.3 µM (active) and inactive
COC(=O)Nc1nc2ccccc2[nH]1	24.3 µM (active) and inactive
CC(O)CN(CC(C)O)CC(C)O (stereo not given)	inactive
CCCCSP(=O)(SCCCC)SCCCC	inactive
O=P(OCCCl)(OCCCl)OCCCl	inactive
CCOS(=O)(=O)OCC	inactive
CC(C)(O)C#N	inactive
CS(=O)(=O)NC(=O)c1cc(Oc2ccc(C(F)(F)F)cc2Cl)ccc1[N+](=O)[O-]	inactive
Nc1ccc([N+](=O)[O-])cc1N	2.43 µM (active)

SMILES	Potency
Oc1ccc(Cl)cc1Cc1ccccc1	13.7 µM (active) and 24.6 µM (active)
CCC1(c2ccc(N)cc2)CCC(=O)NC1=O (stereo not given)	inactive
NC(=O)CN1CCCC1=O	inactive
COc1ccc(C=O)cc1OC	24.6 µM (active)
O=C(O)c1nn(Cc2ccc(Cl)cc2Cl)c2ccccc12	inactive
Brc1ccc(Br)cc1	inactive and 54.5 µM (active)
[CH3][Sn]([Cl])([Cl])[Cl]	inactive
O=C1C(Cl)=C(Cl)C(=O)c2ccccc21	1.73 µM (active)
N#Cc1nn(-c2c(Cl)cc(C(F)(F)F)cc2Cl)c(N)c1S(=O)C(F)(F)F (stereo not given)	inactive and 29.8 µM (active)
O=S(=O)(O)C(F)(F)C(F)(F)C(F)(F)C(F)(F)C(F)(F)C(F)(F)C(F)(F)C(F)(F)F	inactive
CCCCOCC1CO1 (stereo not given)	inactive
ClCC(Cl)CCl	inactive
ClC(Cl)(Cl)Br	inactive
CC1=C(C(=O)Nc2ccccc2)SCCO1	inactive
Clc1ccccc1-c1nnc(-c2ccccc2Cl)nn1	inactive
CC1CC(=O)O1 (stereo not given)	inactive
CCOP(=O)(OCC)OCC	inactive
